Compound activity deposited in PubChem by National Center for Advancing Translational Sciences (NCATS).
Hits are enriched below; roughly 2.8% of the tested compounds scored in any of these assays.
KDM5B inh – KDM5B demethylase inhibition; Q9UGL1; KDM5B demethylase, FDH-coupled NADH fluorescence (FDH is formaldehyde dehydrogenase); Potency, µM (top dose mostly 57.7 µM), hits mostly inhibitors; actives 2.6% (n = 220,000); also: potency is read from the fitted curve at half-maximal effect; 0% is about no effect; nearly all actives have a fitted effect of over 70% in size
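Measured: NADH fluorescence change, 30 min, RT. System: KDM5BΔAP 200 nM final, H3K4me3 peptide, α-KG, Fe(II), ascorbate, NAD⁺ plus FDH, pH 7.5 HEPES. Compounds: titrated, 10 min pre-incubation with enzyme.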
HEK293 viab – reduces viability of HEK-293 SNCA reporter cells. HEK-293-SNCA-luc viability, GF-AFC fluorescence, 24 h. Potency, µM (highest dose often 57.1 µM), without a hit: at the highest dose activity change, negative = cytotoxicity, hits mostly cytotoxic. actives 0.12% (n = 150,000);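 also: potency is read from the fitted curve at half-maximal effect; 0% = DMSO-treated cells and -100% = medium-only wells without cells; nearly all actives have a fitted effect of over 30% in size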
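Cytotoxicity counterscreen: after 24 h compound treatment of genome-edited SNCA-luciferase HEK-293 cells, live-cell protease substrate GF-AFC read by fluorescence after 30 min; activity scaled between DMSO (0%) and medium-only (-100%), curves Hill-fitted.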
IP6K1 inhibitor – blocks human inositol hexakisphosphate kinase 1. actives 0.81% (n = 140,000). activity change, % (series mostly up to about 58 µM). Q92551. IP6K1 kinase, ADP-Glo luminescence, 2 h; active compounds read low. AID 1645851; in the data active = activity change below about -25%; also: % is scaled to controls: 0 for no effect and ±100 for the full control effect
Target sequence (Q92551 whole entry, looked up): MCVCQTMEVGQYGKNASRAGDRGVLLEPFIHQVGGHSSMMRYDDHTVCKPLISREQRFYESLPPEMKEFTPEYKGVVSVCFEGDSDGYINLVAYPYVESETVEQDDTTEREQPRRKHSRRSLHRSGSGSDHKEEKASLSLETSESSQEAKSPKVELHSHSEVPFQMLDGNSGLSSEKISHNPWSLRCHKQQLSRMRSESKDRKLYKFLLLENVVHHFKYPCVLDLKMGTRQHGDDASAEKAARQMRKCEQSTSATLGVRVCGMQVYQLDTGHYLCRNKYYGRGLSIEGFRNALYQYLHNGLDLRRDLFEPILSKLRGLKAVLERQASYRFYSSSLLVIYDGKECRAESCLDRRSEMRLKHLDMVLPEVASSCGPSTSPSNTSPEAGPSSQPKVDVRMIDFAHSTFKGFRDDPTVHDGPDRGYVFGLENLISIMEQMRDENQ
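ADP-Glo luminescence measures ADP made by human IP6K1 during a 2 h RT reaction with ATP/IP6 (mix at 1.3 mM/130 uM); top library doses 57.5 and 19.1 uM final.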
SNCA expr inhib – reduces expression of the alpha-synuclein gene | Potency, µM (top dose mostly 57.2 µM), inactives show top-dose activity change, negative = inhibition, hits mostly inhibitors | actives 0.17% (n = 140,000) | AID 1671194 | HEK-293 SNCA-luciferase knock-in, luminescence, 24 h;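 also: potency is read from the fitted curve at half-maximal effect; plate controls were DMSO cells for no effect and cell-free wells for full effect; nearly all actives have a fitted effect of over 45% in size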
* = called active by the depositor; i = inactive; ? = inconclusive; · = not tested or not shown; [ ] = another dose, or the depositor's remark. Unless noted, calls follow the shape of the dose curve; as a rule, active = well fitted curve in the direction sought with a large enough effect; inconclusive = small, poorly fitted or top-dose-only effect, or another doubt; inactive = no such curve, though single readings can be large; an effect the other way counts as inactive or inconclusive.

SMILES	KDM5B inh	HEK293 viab	IP6K1 inhibitor	SNCA expr inhib
C[N+](C)([O-])CCNc1ccc(NCC[N+](C)(C)[O-])c2c1C(=O)c1c(O)ccc(O)c1C2=O	·	-15%	·	-14%
COc1ccc(C)cc1NC(=O)N1CCCC2(C1)Nc1cccnc1NC2=NC1CCCC1 (configuration not stated)	28µM*	?	4	?
CCOc1ccc(CCNC(=O)c2cn(C)c3ccc(S(=O)(=O)N4CCCCC4)cc3c2=O)cc1OCC	?	-2%	-27*	23%
COC(=O)C1CN(Cc2ccc(C)cc2)CCS(=O)(=O)N1Cc1cn(Cc2ccc(C)cc2)nn1 (configuration not stated)	i	·	·	·
O=C(CCn1nc(-c2ccc(Cl)cc2)ccc1=O)NCCc1ccccc1	?	-2%	18	20%
Cn1ccc(NC(=O)c2ccc(-c3ncc4cnc(-c5cccc(F)c5)cn34)cc2)n1	?	-9%[87.6 µM]	-9	-9%[87.6 µM]
COc1ccc(-c2nc3nccc(-c4ccco4)n3n2)c(OC)c1	22µM*	-10%	-9	46%
CN1CCOC[C@H]2CCN(C(=O)c3ccco3)C[C@H]21	i	-6%	-1	-8%
Nc1ccc2c(N3CCCCC3)ncnc2c1	?	-7%	5	4%
Cc1noc2c(NCC3CCOCC3)cc(-c3ccc(F)cc3)nc12	?	-2%[87.6 µM]	-16	?
O=C(NCC1CC1)c1ccc2c(c1)C1(CCN(CC3CC3)C1)CN2Cc1ccccc1 (configuration not stated)	28µM*	-5%[87.6 µM]	11	-30%[87.6 µM]
COc1ncccc1-c1cc(C(=O)NCc2c(C)cc(C)[nH]c2=O)c2c(c1)N(C(C)C)CCO2	28µM*	-5%	-7	26%
CC(=O)N1CCCN(C(=O)c2ccc3c(c2)NC(C)(CCCCc2ccccc2)CO3)CC1 (configuration not stated)	i	-5%	-8	-15%
CCn1cc(C(=O)N[C@@H]2COCC[C@@H]2OCC2CC2)c(=O)c2ccc(C)nc21	i	4%	-9	-2%
CC(C)CCn1c(SCCN2CCOCC2)nc2c1c(=O)[nH]c(=O)n2C	i	·	·	·
O=C1CC2(CCN(C(=O)C3CCCN(C(=O)c4cccc(Cl)c4)C3)CC2)Oc2ccccc2N1 (configuration not stated)	·	-4%	-7	1%
c1ccc(-c2cnc(Nc3ccncc3)c3c2CCO3)cc1	?	-25%[87.6 µM]	-14	52%[87.6 µM]
O=C(O)Cn1ccc2cc(OCCc3cccc(-c4cncnc4)c3)cnc21	28µM*	3%[87.6 µM]	-17	-6%[87.6 µM]
O[C@@H]1C[C@@H](c2nnc3n2CCN(Cc2ccccc2)C3)N(Cc2ccccc2)C1	i	3%[12.5 µM]	-4	19%
CC(=O)N1CCC2(CC1)CN(Cc1ccncc1)Cc1ccccc1O2	56µM*	-1%	7	?
O=C(N[C@@H]1CN(c2ncccn2)C[C@H]1CO)c1cccc(Cl)c1	?	?	6	19%
CC1(C)C2CCC1(C)C(OC(=O)C[N+]1(CC(=O)OC3CC4CCC3(C)C4(C)C)CCCCC1)C2 (configuration not stated)	i	·	·	·
C#CCNC(=O)c1nc(-c2ccsc2)c2cnccn12	32µM*	7%[87.6 µM]	2	-35%[87.6 µM]
O=C(COc1ccccc1)Nc1nnc(SCc2cc(=O)n3cc(Cl)ccc3n2)s1	i	6%	1	5%
CCCN1CCc2[nH]cnc2C12CCN(C(=O)c1cnn3ccccc13)CC2	25µM*	2%	5	6%
SMILES	KDM5B inh	HEK293 viab	IP6K1 inhibitor	SNCA expr inhib
CC1CCN(S(=O)(=O)c2ccc3c(c2)CCN3C(=O)Nc2cccc(Br)c2)CC1	i	-10%	17	5%
O=C(N[C@H]1CO[C@H]2[C@@H]1OC[C@@H]2Nc1nccc(-c2ccco2)n1)c1ccco1	40µM*	2%[87.6 µM]	14	4%[87.6 µM]
COCCn1cc2c3c(cccc31)CN(C(=O)CCCc1ccccc1)CC2	25µM*	-2%	12	-1%
CNc1nc2c(s1)C(c1ccccc1F)CC(=O)N2 (configuration not stated)	35µM*	-15%	-11	-9%
CN(C)C[C@@H]1CN(c2ncccn2)C[C@H]1NC(=O)CCCc1ccccc1	32µM*	0%	6	-5%
CN(C)c1ccc(-c2nnnn2[C@H]2CO[C@H]3[C@@H]2OC[C@H]3OC(=O)Nc2cccc(C#N)c2)cc1	35µM*	-1%	25	4%
COc1cccc(CNC(=O)Cn2c(N3CCc4ccccc4C3)nc(C)cc2=O)c1	35µM*	-19%	11	?
